Consider 22 compounds from PubChem BioAssay (EPA / NIEHS).

Calls of active or inactive are those of the source. The calls were made as follows: active = hit-call score of the fitted dose curve at least 0.9, where 1 is the maximum; inactive = score below 0.9.

One may read the AC50 as the midpoint of the concentration-response curve, whichever way the signal moves.

What all share (details): mRNA level, 48 h; actives raise or lower the signal
Read-out in experiment [1]: Protein phosphatase 2A (PPP2R4), PTPA (gene 5524)
The experiment can be described thus: LTEA_HepaRG_PPP2R4: Life Technologies and Expression Analysis (LTEA) Assay for Protein phosphatase 2A (PPP2R4) using HepaRG (AID 2283522). Summed up: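 Readout is PPP2R4 transcript level by microfluidic qRT-PCR after 48 h chemical treatment of human HepaRG liver cells. Concentrations spanned 100 uM downward in half-log steps; gain or loss of signal was fitted relative to DMSO.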

Read-out in experiment [2]: Phosphatase and tensin (PTEN), PTEN (gene 5728)
The experiment can be described thus: LTEA_HepaRG_PTEN: Life Technologies and Expression Analysis (LTEA) Assay for Phosphatase and tensin (PTEN) using HepaRG (AID 2283523). The essentials: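 Read-out is PTEN transcript level by multiplexed TaqMan qRT-PCR after 48 h chemical treatment of human HepaRG cultures in serum-free induction medium. Concentrations spanned 100 uM downward in half-log steps, 0.5% DMSO throughout; activity fitted in both directions against vehicle.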

Read-out in experiment [3]: solute carrier (SLC22A1), SLC22A1 (gene 6580)
The experiment can be described thus: LTEA_HepaRG_SLC22A1: Life Technologies and Expression Analysis (LTEA) Assay for solute carrier (SLC22A1) using HepaRG (AID 2283524).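 As to AC50: differentiated human HepaRG liver cells in serum-free induction medium.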 Summed up:
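HepaRG (human liver line), 48 h dosing in serum-free induction medium; 8 conc., half-log down from 100 uM, 0.5% DMSO vehicle, duplicates. Endpoint: SLC22A1 mRNA, qRT-PCR, housekeeping-normalized; gain/loss fit vs DMSO.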

Read-out in experiment [4]: Pyruvate Dehydrogenase Kinase 4 (PDK4), PDK4 (gene 5166)
The experiment can be described thus: LTEA_HepaRG_PDK4: Life Technologies and Expression Analysis (LTEA) Assay for Pyruvate Dehydrogenase Kinase 4 (PDK4) using HepaRG (AID 2283525). Summed up: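 In this multiplexed human HepaRG expression assay, cells are treated 48 h with test chemicals across an eight-point range starting at 100 uM. PDK4 mRNA changes, normalized to ACTB/GAPDH/POLR2A, are fitted in both directions relative to vehicle.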

Read-out in experiment [5]: NAD(P)H dehydrogenase [quinone] 1 (NQO1), NQO1 (gene 1728)
The experiment can be described thus: LTEA_HepaRG_NQO1: Life Technologies and Expression Analysis (LTEA) Assay for NAD(P)H dehydrogenase [quinone] 1 (NQO1) using HepaRG (AID 2283526). The essentials:
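HepaRG, 48 h post-plating → serum-free induction medium → test chemical 48 h (duplicate, 100 uM top, half-log x8, 0.5% DMSO) → RNA isolation → qRT-PCR, ACTB/GAPDH/POLR2A normalization; bidirectional curve fit vs DMSO baseline.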

Read-out in experiment [6]: Nuclear factor erythroid 2-related factor 2 (Homo sapiens) (UniProt Q16236)
The experiment can be described thus: LTEA_HepaRG_NFE2L2: Life Technologies and Expression Analysis (LTEA) Assay for Nuclear factor erythroid 2-related factor 2 (NFE2L2) Transcription Factor using HepaRG (AID 2283527). Summed up:
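Transcript level of NFE2L2 is the read-out, measured by microfluidic TaqMan qRT-PCR and normalized to three housekeeping genes. Human HepaRG cultures received test chemical for 48 h at up to 100 uM in half-log steps. Gain or loss of signal is fitted relative to 0.5% DMSO.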

Read-out in experiment [7]: succinate dehydrogenase complex iron sulfur subunit B (SDHB), SDHB (gene 6390)
The experiment is described as follows: LTEA_HepaRG_SDHB: Life Technologies and Expression Analysis (LTEA) Assay for succinate dehydrogenase complex iron sulfur subunit B (SDHB) using HepaRG (AID 2283528). The essentials: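 SDHB transcript level read by TaqMan qRT-PCR, housekeeping-normalised (ACTB, GAPDH, POLR2A), after 48 h chemical treatment of plated HepaRG cells; eight concentrations top 100 uM, half-log steps, 0.5% DMSO, duplicates; fitted both directions against DMSO.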

Read-out in experiment [8]: Signal transducer and activator of transcription 3 (Homo sapiens) (UniProt P40763)
The experiment is described as follows: LTEA_HepaRG_STAT3: Life Technologies and Expression Analysis (LTEA) Assay for Signal transducer and activator of transcription (STAT3) using HepaRG (AID 2283529). Summed up: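 Read-out is STAT3 mRNA level by qRT-PCR, normalized to three housekeeping genes, in human HepaRG liver cells treated for 48 h. Concentrations ran from 100 uM downward in half-log steps; curves were fitted for gain or loss relative to 0.5% DMSO.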

Read-out in experiment [9]: solute carrier (SLCO1B1), SLCO1B1 (gene 10599)
The experiment can be described thus: LTEA_HepaRG_SLCO1B1: Life Technologies and Expression Analysis (LTEA) Assay for solute carrier (SLCO1B1) using HepaRG (AID 2283530). The essentials: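 SLCO1B1 transcript read by qRT-PCR (Fluidigm arrays), normalized to three housekeeping genes, after 48 h chemical exposure of HepaRG cells; bidirectional concentration-response fitting versus 0.5% DMSO baseline. Eight-point half-log series, maximum 100 uM.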

Read-out in experiment [10]: Nuclear factor NF-kappa-B p105 subunit (Homo sapiens) (UniProt P19838)
The experiment is described as follows: LTEA_HepaRG_NFKB1: Life Technologies and Expression Analysis (LTEA) Assay for Nuclear Factor Kappa B Subunit 1 (NFKB1) using HepaRG (AID 2283521).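 As to outcome: differentiated human HepaRG liver cells in serum-free induction medium.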 Summed up:
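NFKB1 transcript was measured by TaqMan qRT-PCR on Fluidigm arrays, normalised to three housekeeping genes and fitted in both directions against 0.5% DMSO. HepaRG cells were dosed in duplicate for 48 h in serum-free induction medium, eight half-log steps from 100 uM.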

Chain of Nuclear factor NF-kappa-B p105 subunit (Homo sapiens) (P19838 whole entry, looked up): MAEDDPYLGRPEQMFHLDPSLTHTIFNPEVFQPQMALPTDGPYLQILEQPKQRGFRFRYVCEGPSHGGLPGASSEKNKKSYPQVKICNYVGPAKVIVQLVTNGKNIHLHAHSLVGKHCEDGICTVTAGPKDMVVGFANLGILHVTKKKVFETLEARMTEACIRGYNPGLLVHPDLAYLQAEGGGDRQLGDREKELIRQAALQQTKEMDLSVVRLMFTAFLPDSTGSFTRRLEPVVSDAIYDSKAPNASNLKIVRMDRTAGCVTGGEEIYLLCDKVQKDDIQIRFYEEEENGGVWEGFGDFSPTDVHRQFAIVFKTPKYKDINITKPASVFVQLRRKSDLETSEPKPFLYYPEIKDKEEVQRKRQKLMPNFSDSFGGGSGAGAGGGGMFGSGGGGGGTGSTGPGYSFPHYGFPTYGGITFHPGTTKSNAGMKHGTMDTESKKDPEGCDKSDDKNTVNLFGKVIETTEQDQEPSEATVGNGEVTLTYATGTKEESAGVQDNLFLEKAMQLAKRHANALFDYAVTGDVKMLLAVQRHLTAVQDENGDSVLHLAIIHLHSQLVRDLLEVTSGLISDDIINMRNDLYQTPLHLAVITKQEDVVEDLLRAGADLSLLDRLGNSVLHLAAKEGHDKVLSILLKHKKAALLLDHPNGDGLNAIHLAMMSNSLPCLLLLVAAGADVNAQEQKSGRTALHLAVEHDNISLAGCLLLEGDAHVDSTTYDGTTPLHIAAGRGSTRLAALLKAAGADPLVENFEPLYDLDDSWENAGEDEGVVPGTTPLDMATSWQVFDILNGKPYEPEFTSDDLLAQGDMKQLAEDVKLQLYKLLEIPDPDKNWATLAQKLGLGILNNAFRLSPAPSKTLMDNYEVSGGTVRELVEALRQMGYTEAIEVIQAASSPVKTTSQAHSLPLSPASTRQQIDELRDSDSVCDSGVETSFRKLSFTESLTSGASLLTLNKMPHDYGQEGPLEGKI
Chain of Signal transducer and activator of transcription 3 (Homo sapiens) (P40763 whole entry, looked up): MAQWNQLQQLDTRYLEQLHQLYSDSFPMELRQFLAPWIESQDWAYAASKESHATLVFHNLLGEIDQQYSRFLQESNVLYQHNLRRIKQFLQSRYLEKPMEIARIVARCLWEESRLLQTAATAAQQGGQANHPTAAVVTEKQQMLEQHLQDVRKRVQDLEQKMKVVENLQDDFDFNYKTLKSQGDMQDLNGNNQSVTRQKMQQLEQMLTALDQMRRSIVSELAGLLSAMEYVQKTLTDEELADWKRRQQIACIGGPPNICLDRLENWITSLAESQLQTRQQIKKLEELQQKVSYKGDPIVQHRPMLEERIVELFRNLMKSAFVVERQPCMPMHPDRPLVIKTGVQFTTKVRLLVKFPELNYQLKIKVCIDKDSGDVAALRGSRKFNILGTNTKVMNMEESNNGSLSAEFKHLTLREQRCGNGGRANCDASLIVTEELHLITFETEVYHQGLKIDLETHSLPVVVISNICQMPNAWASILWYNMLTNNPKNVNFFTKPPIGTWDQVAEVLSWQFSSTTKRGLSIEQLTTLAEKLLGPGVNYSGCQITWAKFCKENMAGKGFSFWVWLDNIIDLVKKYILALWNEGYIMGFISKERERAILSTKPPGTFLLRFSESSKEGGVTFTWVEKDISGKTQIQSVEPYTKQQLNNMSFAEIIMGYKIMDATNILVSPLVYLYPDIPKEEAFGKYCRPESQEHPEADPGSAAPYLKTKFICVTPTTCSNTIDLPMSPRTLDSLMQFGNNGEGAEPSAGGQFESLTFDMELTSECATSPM
Chain of Nuclear factor erythroid 2-related factor 2 (Homo sapiens) (Q16236 whole entry, looked up): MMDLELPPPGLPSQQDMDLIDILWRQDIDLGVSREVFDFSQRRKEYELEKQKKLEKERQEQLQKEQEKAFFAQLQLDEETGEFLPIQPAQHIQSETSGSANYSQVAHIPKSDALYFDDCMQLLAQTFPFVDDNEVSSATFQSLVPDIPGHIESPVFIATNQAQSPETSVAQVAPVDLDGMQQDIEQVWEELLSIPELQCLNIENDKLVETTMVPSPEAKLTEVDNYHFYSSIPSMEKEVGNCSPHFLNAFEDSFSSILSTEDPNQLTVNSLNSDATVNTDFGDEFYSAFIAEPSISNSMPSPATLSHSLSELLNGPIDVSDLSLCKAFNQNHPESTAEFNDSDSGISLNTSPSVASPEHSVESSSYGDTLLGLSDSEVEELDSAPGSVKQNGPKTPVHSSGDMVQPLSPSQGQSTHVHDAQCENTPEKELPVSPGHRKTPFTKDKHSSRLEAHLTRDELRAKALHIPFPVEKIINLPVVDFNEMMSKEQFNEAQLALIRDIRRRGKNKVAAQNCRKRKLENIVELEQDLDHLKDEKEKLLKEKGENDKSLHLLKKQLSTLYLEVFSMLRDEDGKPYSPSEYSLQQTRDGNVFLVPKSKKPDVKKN

Turning to `c1ccc(C2CO2)cc1` (stereo not given), the outcome in experiment [1], in experiment [2], in experiment [3], in experiment [4], in experiment [5] and in experiment [6] was inactive. For the same compound, the result in [7], in [8] and in experiment [9] was inactive.
In the case of `CCCCCCCCCCCCCN1CC(C)OC(C)C1` (stereo not given), the compound was called inactive in experiment [1], in experiment [2], in experiment [3], in experiment [4], in experiment [5] and in experiment [6]. Moreover, the compound was classed as inactive in experiment [7], in [8] and in experiment [9].
As to `OCCCl`, the compound was called inactive in experiment [1], in experiment [2], in [3], in experiment [4], in experiment [5] and in experiment [6]. The call in [7], in [8] and in [9] was inactive.
With `ClCCOCCCl`, the outcome in experiment [10], in experiment [1], in experiment [2], in experiment [3], in experiment [4] and in experiment [5] was inactive. Further, the result in [6], in experiment [7], in experiment [8] and in experiment [9] was inactive.
In the case of `Clc1ccc(Cl)c(Cl)c1`, the compound was classed as inactive in experiment [1], in experiment [2], in experiment [4], in experiment [5], in experiment [6] and in experiment [7]. The result in experiment [8] and in experiment [9] was inactive. The half-maximal activity concentration (AC50) in experiment [3] is 20 µM (active).
Consider `O=C(O)C1C2CCC(O2)C1C(=O)O` (stereo not given), for which the compound was called inactive in [1], in experiment [2], in [4], in [5], in experiment [6] and in experiment [7]. Besides, the call in experiment [8] was inactive. Moreover, the figures for the AC50 in experiment [3] and in [9] were 70.7 µM (active) and 69 µM (active), respectively.
For `CC(C)(C)OOC(C)(C)CCC(C)(C)OOC(C)(C)C`, the call in [1], in experiment [2], in experiment [3], in [4], in experiment [5] and in experiment [7] was inactive. In addition, the outcome in [8] and in experiment [9] was inactive.
Consider `c1ccc(N=Nc2ccccc2)cc1`, for which the call in experiment [10], in experiment [1], in [2], in [3], in experiment [4] and in experiment [5] was inactive. The compound was classed as inactive in experiment [6], in experiment [7] and in experiment [9].
As to `CC(C)COC(=O)c1ccccc1C(=O)OCC(C)C`, the outcome in [1], in [2], in experiment [3], in experiment [4], in experiment [5] and in experiment [6] was inactive. Further, the compound was classed as inactive in [7], in experiment [8] and in experiment [9].
For `Cc1ccc([N+](=O)[O-])cc1`, the result in [1], in [2], in experiment [3], in [4], in [5] and in experiment [6] was inactive. The result in experiment [7], in experiment [8] and in experiment [9] was inactive.
For the compound `COC(=O)Nc1nc2ccccc2[nH]1`, the call in [1], in [2], in experiment [3], in experiment [4], in experiment [5] and in experiment [6] was inactive. Further, the outcome in experiment [7], in [8] and in experiment [9] was inactive.
Consider `Nc1ccc(Cl)cc1N`, for which the AC50 was 12.5 µM (active) in experiment [10]; 26.3 µM (active) in experiment [1]; 32.6 µM (active) in [2]; 18.9 µM (active) in [3]; 78 µM (active) in [5]; 12.2 µM (active) in experiment [6]. Moreover, the figures for the AC50 in experiment [7] and in [9] were 21.6 µM (active) and 20.9 µM (active), respectively. Moreover, the compound was classed as inactive in experiment [4] and in experiment [8].
For the compound `C[N+](C)(C)CC1CO1` (stereo not given), the result in experiment [1], in [2], in experiment [3], in [4], in [5] and in [6] was inactive. Also, the call in experiment [7], in experiment [8] and in experiment [9] was inactive.
Consider `CS(=O)(=O)NC(=O)c1cc(Oc2ccc(C(F)(F)F)cc2Cl)ccc1[N+](=O)[O-]`, for which the result in [1], in experiment [2], in [3], in experiment [5], in experiment [6] and in experiment [7] was inactive. For the same compound, the outcome in [8] and in experiment [9] was inactive. For the same compound, in experiment [4], the AC50 is 16 µM (active).
As for `O=P(OCCCl)(OCCCl)OCCCl`, the AC50 in experiment [1] is 50 µM (active). The compound was called inactive in experiment [2], in [3], in experiment [4], in [5], in experiment [6] and in experiment [7]. Also, the outcome in experiment [8] and in experiment [9] was inactive.
As to `Nc1cc(Cl)cc(C(=O)O)c1Cl`, the call in experiment [1], in experiment [2], in [3], in experiment [4], in experiment [5] and in experiment [6] was inactive. In addition, the outcome in experiment [7], in experiment [8] and in experiment [9] was inactive.
Consider `[O-][Cl+]O`, for which the call in experiment [10], in experiment [1], in [2], in experiment [3], in experiment [4] and in experiment [5] was inactive. Besides, the compound was called inactive in experiment [6], in experiment [7], in experiment [8] and in experiment [9].
Take `COc1cc(C=O)cc2c1[C@H](COC(N)=O)[C@]1(OC(C)=O)ON2C[C@H]2[C@@H]1N2C(C)=O`: the result in experiment [1], in experiment [5] and in [8] was inactive. Besides, the AC50 in experiment [2] was 29.9 µM (active); in experiment [3] it was 0.58 µM (active); in experiment [4], 95.3 µM (active); in [6] it was 93.1 µM (active); in [7], 93.4 µM (active); in [9], 0.733 µM (active).
Consider `CO[C@@H]1[C@H](OC(=O)NC(=O)CCl)CC[C@]2(CO2)[C@H]1[C@@]1(C)O[C@@H]1CC=C(C)C`, for which the compound was called inactive in experiment [10], in [1], in experiment [2], in experiment [3], in experiment [4] and in experiment [5]. In addition, the call in [6], in experiment [7], in experiment [8] and in experiment [9] was inactive.
Regarding `ClC1=C(Cl)[C@]2(Cl)[C@H]3[C@H]([C@@H]4C=C[C@H]3C4)[C@@]1(Cl)C2(Cl)Cl`, the result in [1], in experiment [2], in experiment [4], in [5], in [7] and in experiment [8] was inactive. In addition, the outcome in experiment [9] was inactive. In addition, in [3], the half-maximal activity concentration (AC50) is 9.92 µM (active).
Regarding `Nc1ccc(N=Nc2ccccc2)cc1`, the AC50 in experiment [1] was 21.1 µM (active); in experiment [2], 25 µM (active); in experiment [3], 13.6 µM (active); in [4], 13.4 µM (active); in experiment [7], 18.8 µM (active); in experiment [9], 11.4 µM (active). Moreover, the compound was classed as inactive in [5], in experiment [6] and in experiment [8].
With `CCNS(=O)(=O)C(F)(F)C(F)(F)C(F)(F)C(F)(F)C(F)(F)C(F)(F)C(F)(F)C(F)(F)F`, the result in experiment [1], in [2], in experiment [5], in experiment [6], in experiment [7] and in experiment [8] was inactive. Further, the AC50 in experiment [3] is 40.5 µM (active); in [4] it was 30.4 µM (active); in experiment [9], 48.2 µM (active).
